Screens (PubChem BioAssay)
This is a sample that favours compounds with a hit; in the whole collection about 2.8% have one here.
Peg3 prom inh: Peg3 promoter activity inhibition; AID 588405; HeLa PEG-Prom luciferase reporter, luminescence, overnight; 360,000 tested, 1.7% active; inhibition, % at 20 µM;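 active = inhibition of at least 50% at 20 µM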
CF NFkB inh: blocks PAF-induced NF-kB reporter in cystic fibrosis cells; KKLEB NF-kB-GFP reporter, GFP fluorescence overnight; inhibition, % at 5 µM; 360,000 tested, 0.86% active; AID 588850;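 active = at least 50% inhibition at 5 µM, scaled per plate between neutral and stimulator controls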;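 note: PAF is a Pseudomonas aeruginosa culture filtrate used as stimulus; plate controls were PAF-stimulated DMSO wells for no effect and unstimulated DMSO wells for full effect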
MITF TRPM1 inh: inhibitors of MITF-driven TRPM1 promoter in melanoma cells; SK-MEL-5 TRPM1 promoter luciferase, 24 h; 330,000 tested, 0.83% active; inhibition, % at 12.5 µM;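 active = mean inhibition across replicates of 60% or more, whatever share of single replicates reaches that level; inconclusive = some that reach 60%, reason not given; inactive = mean inhibition across replicates below 60%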
HIF-2a block: blocks HIF-2a reporter activity. 786-0 RCC cells HIF-2a reporter, luciferase luminescence, overnight. inhibition, % at 18.8 µM. 360,000 tested, 0.72% active. AID 624352;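 active = inhibition of the luminescence signal of 40% or more relative to plate controls, in a single-dose primary screen at 18.75 µM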
Shn3 inh set2: reduces Shn3 3'UTR luciferase signal in osteoblasts; Clone20 osteoblast Shn3 3'UTR firefly luciferase, 24 h; inhibition, % at 12.5 µM; 360,000 tested, 0.52% active; AID 588674;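 active = mean inhibition of at least 75% with every replicate also reaching 75%; inconclusive = mean inhibition at least 75% but some replicate below; inactive = mean inhibition below 75%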;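 note: 0% = median of neutral control wells and 100% = pilot-screen positive control compound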
KKLEB tox: counter-screen for CF NF-kB inhibitors: cytotoxicity | 360,000 tested, 0.36% active | activity change (cytotoxicity), % at 5 µM | KKLEB CF airway cells viability, ATPlite luminescence, overnight; hits give low values; cells stimulated with P. aeruginosa culture filtrate;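 active = corrected activity change at or below -50% at 5 µM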
Mdm2-MdmX confirm: confirmation of inhibitors of human Mdm2/MdmX interaction, set 2; shares compounds with HIF-2a block; SaOS-2 split-luciferase Mdm2/MdmX complementation, luminescence; inhibition, % at 8 µM; 740 tested, 99% active;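 active = mean inhibition of the luminescence signal across two replicates at or above 26 percent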
HIF-2a conf: confirmation of HIF-2a inhibitors | shares compounds with HIF-2a block | 786-0 RCC cells, HIF-2a luciferase reporter luminescence, overnight | inhibition, % at 18.8 µM | 1,800 tested, 56% active | AID 651580;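 active = mean inhibition across four replicates of at least 40 percent at the single tested concentration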
HIF-1a cs: HIF-1a inhibition counter-screen for HIF-2a hits; 1,800 tested, 72% active; shares compounds with HIF-2a block; inhibition, % at 18.8 µM; MiaPaCa-2 HIF-1a luciferase reporter, desferoxamine, overnight;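 active = mean inhibition of the reporter signal across four replicates at the single tested dose of 50% or more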
Numbers without * were called inactive.

CCC(=O)Nc1ccc(C(=O)Cn2ncc(Cl)c(Cl)c2=O)cc1 was read as Peg3 prom inh 106*, CF NFkB inh 44, MITF TRPM1 inh inconclusive, HIF-2a block 90*, KKLEB tox -4, HIF-2a conf -9 and HIF-1a cs 105*.
`CC(=O)Nc1sc2c(c1-c1nc3ccccc3s1)CCN(C(C)C)C2` gave Peg3 prom inh 99*, CF NFkB inh -1, MITF TRPM1 inh 77*, HIF-2a block 40*, Shn3 inh set2 81, KKLEB tox -31 and Mdm2-MdmX confirm 101*.
O=c1c2ccccc2sn1-c1ccc(F)cc1 was read as Peg3 prom inh -65, CF NFkB inh 32, MITF TRPM1 inh 9, HIF-2a block -94, Shn3 inh set2 -13 and KKLEB tox -9.
`COc1ccc2nc(NC(=O)c3ccccc3C(=O)O)sc2c1` gave Peg3 prom inh -12, CF NFkB inh -20, MITF TRPM1 inh -1, HIF-2a block 0, Shn3 inh set2 -26 and KKLEB tox 6.
Cc1ccccc1C(=O)Nc1ccc2c(c1)OCCO2 was read as Peg3 prom inh -56, CF NFkB inh 12, MITF TRPM1 inh 10, HIF-2a block -48, Shn3 inh set2 4 and KKLEB tox 0.
For COc1ccc(C(C(=O)NC2CCCCC2)N(C(=O)CCl)c2ccc(OC)cc2)cc1 (stereo not drawn) the results were Peg3 prom inh 101*, CF NFkB inh 72*, MITF TRPM1 inh 82*, HIF-2a block 30, Shn3 inh set2 92*, KKLEB tox -81* and Mdm2-MdmX confirm 95*.
Screening CCSc1nc(-c2ccccc2)nc(C(Cl)Cl)n1 returned Peg3 prom inh 102*, CF NFkB inh 14, MITF TRPM1 inh 96*, HIF-2a block 71*, Shn3 inh set2 23, KKLEB tox -15, HIF-2a conf 61* and HIF-1a cs 105*.
O=C1OCCC1Sc1nc2cc(Cl)ccc2n1Cc1ccccc1 (stereo not drawn) was read as Peg3 prom inh 10, CF NFkB inh 9, MITF TRPM1 inh 1, HIF-2a block 51*, Shn3 inh set2 12, KKLEB tox -4, HIF-2a conf 4 and HIF-1a cs 8.
Screening COc1cccc(CNC(=O)COC(=O)c2nc(Cl)c(Cl)c(Cl)c2Cl)c1 returned Peg3 prom inh 90*, CF NFkB inh 30, MITF TRPM1 inh 33, HIF-2a block 58*, Shn3 inh set2 12, KKLEB tox -16, HIF-2a conf 32 and HIF-1a cs 9.
For O=C(c1ccccc1NS(=O)(=O)c1cccc([N+](=O)[O-])c1)N1CCCC1 the results were Peg3 prom inh 22, CF NFkB inh 12, MITF TRPM1 inh 7, HIF-2a block 10, Shn3 inh set2 6 and KKLEB tox 2.
Screening O=C(/C=C/c1ccc([N+](=O)[O-])s1)N1CCN(c2ccccc2)CC1 returned Peg3 prom inh 37, CF NFkB inh -12, MITF TRPM1 inh 50, HIF-2a block 1, Shn3 inh set2 -4 and KKLEB tox -1.
Screening COc1ccc(CN2CCN(c3ccc(F)cc3)CC2)c(OC)c1OC returned Peg3 prom inh 18, CF NFkB inh -2, MITF TRPM1 inh -4, HIF-2a block 23, Shn3 inh set2 26 and KKLEB tox 5.
Screening CN(C(=O)CN1C(=O)S/C(=C\c2ccc(Cl)cc2)C1=O)C1CCS(=O)(=O)C1 (stereo not drawn) returned Peg3 prom inh 5, CF NFkB inh 11, MITF TRPM1 inh -21, HIF-2a block 11, Shn3 inh set2 5 and KKLEB tox 2.
Screening CCCN(CCC)C(=O)C1CCCN(S(=O)(=O)c2ccc3c(c2)oc(=O)n3C)C1 (stereo not drawn) returned Peg3 prom inh 16, CF NFkB inh -24, MITF TRPM1 inh 8, HIF-2a block 11, Shn3 inh set2 -6 and KKLEB tox 11.
`O=S(=O)(c1ccc2c(c1)C(=NO)c1cc(S(=O)(=O)N3CCCCC3)ccc1-2)N1CCCCC1` gave Peg3 prom inh 86*, CF NFkB inh 100*, MITF TRPM1 inh 88*, HIF-2a block 87*, Shn3 inh set2 98*, KKLEB tox -106*, HIF-2a conf 82* and HIF-1a cs 103*.
For COc1ccc(NS(=O)(=O)c2ccc(F)c(F)c2F)cc1S(=O)(=O)N1CCOCC1 the results were Peg3 prom inh -2, CF NFkB inh 12, MITF TRPM1 inh -7, HIF-2a block 5, Shn3 inh set2 5 and KKLEB tox -11.
Cc1ccc(NC(=O)c2ccc(Cl)c(N3C(=O)C=CC3=O)c2)cc1 was read as Peg3 prom inh 101*, CF NFkB inh 28, MITF TRPM1 inh 38, HIF-2a block 49*, Shn3 inh set2 92*, KKLEB tox -1, HIF-2a conf 25 and HIF-1a cs -34.
`O=C(Cc1coc2cc3c(cc12)CCC3)OCC(=O)N1CCCC1=O` gave Peg3 prom inh 28, CF NFkB inh 35, MITF TRPM1 inh 26, HIF-2a block 80*, Shn3 inh set2 15, KKLEB tox -16, HIF-2a conf 77* and HIF-1a cs 83*.
Screening Cc1ccc(-c2nc(NC(=O)c3nn(C)cc3[N+](=O)[O-])sc2C)cc1 returned Peg3 prom inh 109*, CF NFkB inh 89*, MITF TRPM1 inh 85*, HIF-2a block 93*, Shn3 inh set2 93*, KKLEB tox -64*, Mdm2-MdmX confirm 103*, HIF-2a conf 85* and HIF-1a cs 105*.
Screening COc1ccc(/C=N\n2nnc3ccccc32)cc1 returned Peg3 prom inh 48, CF NFkB inh 1, MITF TRPM1 inh 38, HIF-2a block 40*, Shn3 inh set2 49, KKLEB tox -19, HIF-2a conf 72* and HIF-1a cs 42.
For Nc1c(N(C(=O)Nc2ccc(Cl)c(Cl)c2)C2CCCC2)c(=O)[nH]c(=O)n1Cc1ccccc1 the results were Peg3 prom inh 48, CF NFkB inh 19, MITF TRPM1 inh 77*, HIF-2a block 40*, Shn3 inh set2 30, KKLEB tox -27, HIF-2a conf 11 and HIF-1a cs 103*.
COc1ccc(/C=c2/sc3n(c2=O)C(c2ccccc2OC)C2=C(N=3)c3ccccc3CC2)cc1O (stereo not drawn) was read as Peg3 prom inh 41, CF NFkB inh 38, MITF TRPM1 inh 34, HIF-2a block 41*, Shn3 inh set2 10, KKLEB tox 0, HIF-2a conf 13 and HIF-1a cs 64*.
